Assay outcomes (PubChem)
In the library only some 4.8% were active in any assay of this set; here they are far more common.
ssDAF-12 act = activates DAF-12 receptor from parasite S. stercoralis; HEK293 ssDAF-12/GRIP1 lit1-tk-luc reporter, luminescence; % of 3 µM dafachronic acid response; activation, % at 6.8 µM; actives 1% (n = 370,000); AID 652126;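 active = activation above the mean over all tested compounds plus 3 SD, cut at about 0.9% in these data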;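 note: 0% = DMSO-only wells and 100% = 3 µM delta7-dafachronic acid wells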
hcDAF12 agonist = activates DAF-12 receptor from parasite H. contortus; HEK293 hcDAF-12 lit1-tk-luc reporter, luminescence; 0% DMSO, 100% Δ7-dafachronic acid; activation, % at 6.8 µM; actives 1.4% (n = 370,000); AID 652067;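 active = activation above the mean of all tested compounds plus 3 SD, cut at about 5.5% in these data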;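 note: 100% = response to 3 µM Δ7-dafachronic acid high control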
SMARCA2 activ = increases SMARCA2 function in MMTV reporter cells; MG213 cells, MMTV-luciferase reporter, dexamethasone, overnight; activation, % at 9.1 µM; actives 1% (n = 370,000); AID 652017; in the data active = activation above about 7.8%;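 note: 0% = vehicle wells and 100% = reference activator wells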
DAX1 inh-1 = blocks DAX1 repression of SF-1 activated StAR promoter; HEK293T StAR-luciferase reporter, SF-1/DAX-1 repression relief; inhibition, % at 6.8 µM; actives 1.1% (n = 370,000); AID 652010;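 active = inhibition above the mean over all tested compounds plus 3 SD, cut at about 3.6% in these data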;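 note: 0% = DAX-1 cells with DMSO and 100% = cells lacking DAX-1 with DMSO; higher inhibition means more luminescence from relief of DAX-1 repression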
hgDAF12 agonist = agonists of H. glycines DAF-12 nuclear receptor; HEK293 GAL4-hgDAF12 UAS-luciferase reporter, agonist luminescence; normalized to butyrate control; activation, % at 6.8 µM; actives 1.8% (n = 370,000);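 active = activation above a cutoff set at the mean of all screened compounds plus 3 SD, cut at about 10% in these data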;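 note: 0% = DMSO wells and 100% = sodium butyrate wells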
DAX1 inh-2 = inhibits human nuclear receptor DAX1 | inhibition, % at 6.75 µM | P51843 | actives 0.99% (n = 340,000) | AID 504766 | HEK293 Gal4-DAX1 luciferase reporter, luminescence;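 active = inhibition above the mean over all tested compounds plus 3 SD, cut at about 4.2% in these data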;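 note: 0% = DAX1-transfected cells with DMSO and 100% = empty-vector control cells with DMSO; inhibition shows as a rise in luminescence from relieved DAX1 repression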
Target sequence (P51843 207-470 limits assumed): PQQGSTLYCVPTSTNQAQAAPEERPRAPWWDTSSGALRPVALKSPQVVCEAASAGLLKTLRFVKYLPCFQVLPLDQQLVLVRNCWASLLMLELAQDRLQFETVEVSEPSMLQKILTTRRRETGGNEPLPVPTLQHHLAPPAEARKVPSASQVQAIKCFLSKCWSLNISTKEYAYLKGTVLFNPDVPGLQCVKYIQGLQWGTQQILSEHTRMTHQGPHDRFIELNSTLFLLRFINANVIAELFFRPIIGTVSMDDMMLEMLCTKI
Numbers without * were called inactive; nt = no result shown.

SMILES | ssDAF-12 act | hcDAF12 agonist | SMARCA2 activ | DAX1 inh-1 | hgDAF12 agonist | DAX1 inh-2
C=CCN(Cc1ccccc1)C(C#CC(=C)C)Cc1ccccc1 (stereo not given) | -2 | -1 | -4 | -1 | 0 | nt
Cc1ccccc1C(=O)Nc1ccc(N2CCCC2)cc1 | -1 | -1 | 0 | 2 | 3 | 0
CC(Nc1nc(-c2ccccc2O)nc2ccccc12)c1ccccc1 (stereo not given) | 1 | 4 | 5 | 2 | 10 | 1
Cn1ccnc1C1CCCCN1Cc1nc(-c2ccc(Cl)cc2)no1 (stereo not given) | -1 | 0 | 0 | -1 | 12* | 1
CN(C)CCNc1ncnc2c1sc1nc(N3CCOCC3)c3c(c12)CC(C)(C)SC3 | -2 | -2 | 5 | -1 | -2 | -1
O=C(O)c1ccc(-n2ncc3c2/C(=C\c2cccc([N+](=O)[O-])c2)CC3)cc1 | -1 | 1 | -2 | 0 | 3 | 2
Nc1c(C(=O)OCC(=O)NCc2ccccc2)[nH]c(=O)[nH]c1=O | -2 | -3 | -1 | 1 | 0 | 7.9*
CSc1cccc(NC(=S)N(CCC(C)C)C(C)c2ccncc2)c1 (stereo not given) | -1 | 0 | -2 | 0 | 3 | 4.7*
Cc1ccc(Nc2nc(N)c([N+](=O)[O-])c(NCCO)n2)cc1C | 0 | 1 | -1 | 0 | 2 | 4.4*
CCCc1cc2c(=O)c(-c3ccccn3)c(C)oc2cc1O | -1 | 0 | -5 | 1 | 1 | 0
Cc1c(C(=O)Nc2cccc(F)c2)cnn1-c1ccccc1 | 1.6* | 5 | 0 | 2 | 10* | 3
Brc1ccc(-c2nc3ccc(Br)cn3c2Cc2ccccc2)cc1 | -1 | 0 | 1 | -3 | 12* | nt
O=C(c1cc(-c2ccncc2)nc2ccc(Cl)cc12)N1CCN(Cc2ccc3c(c2)OCO3)CC1 | -1 | 2 | 0 | 0 | -4 | -1
Cc1ccccc1S(=O)(=O)N1CCCc2nc(-c3ccccc3)ccc21 | -1 | -2 | -6 | 0 | 1 | nt
CCOc1cc(/C=N/Nc2nncc(-c3ccccc3)n2)ccc1O | -2 | -2 | -1 | -2 | 0 | -2
COc1ccc(C(N)=S)cc1 | -1 | -2 | -1 | 0 | -1 | 4.3*
COc1ccc(/C=C2\SC(N3CCc4ccccc4C3)=NC2=O)cc1 | -1 | 1 | -1 | 1 | -2 | 0
Cc1cc(C)cc(NC(=O)Nc2ccc3ccccc3n2)c1 | -1 | 1 | -2 | 1 | 2 | 2
Cc1nc2ccccc2c(=O)n1NC(=O)c1ccc(Cl)c(Cl)c1 | 0 | -1 | 2 | 0 | -1 | 1
O=C(Nc1ccc2ccccc2c1)OC1CCS(=O)(=O)C1 (stereo not given) | 2.1* | 4 | 1 | 3 | 7 | nt
COc1ccc(C2C(C(C)=O)=C(O)C(=O)N2c2ccc(C)cc2)cc1 (stereo not given) | 0 | 0 | 2 | 1 | 4 | 4.5*
COc1ccc(-c2cc(C(=O)NCc3cccs3)no2)cc1 | -1 | 4 | 0 | 1 | 9 | 0
COc1cccc(-c2cc(N3C(=O)Nc4ccccc4N3O)n[nH]2)c1 | 0 | 0 | -1 | -1 | -1 | 4.8*
COc1ccc(NC(=O)O/N=C/c2c(C)nn(C(C)(C)C)c2C)cc1 | -1 | -1 | 2 | 1 | -1 | 6.3*
CC(NC(=O)NC(N)=O)(C(F)(F)F)C(F)(F)F | -1 | -2 | 0 | 0 | 2 | 5.5*
SMILES | ssDAF-12 act | hcDAF12 agonist | SMARCA2 activ | DAX1 inh-1 | hgDAF12 agonist | DAX1 inh-2
O=C(CNC(=O)c1ccc(Br)cc1)c1ccc(Br)cc1 | -1 | 0 | -2 | 0 | -1 | -2
COc1ccccc1N1CCN(CCOc2c(OC)cccc2OC)CC1 | -1 | -1 | -2 | 0 | -3 | 4.6*
COc1ccc(C2c3[nH]c4ccccc4c3C[C@H]3C(=O)N(c4ccccc4C(=O)N4CCC[C@H]4C(=O)O)C(=O)N23)cc1 (stereo not given in full) | 0 | 5 | 2 | 1 | 1 | 5.2*
Cc1ccccc1S(=O)(=O)N1CCCc2nc(C)c(C)cc21 | -1 | -2 | -6 | 0 | 1 | nt
CC(=Nc1ccccc1O)c1sc2ccccc2c1O | 0 | 4 | 1 | 0 | 13* | 2
Cc1c[nH]c2cccc(-c3ccc4c(c3)OCO4)c12 | -1 | -1 | -3 | 0 | 8 | nt
CC(=O)Nc1cccc(-c2nnc(-c3ccccc3)o2)c1 | -1 | 0 | 4 | 0 | 12* | -1
O=C1OC(Cc2ccccn2)C(O)=C1C1=NCCCCN1 (stereo not given) | -1 | 4 | 7 | 2 | 13* | 5.3*
NC(=O)C(CCCCN1CCCCC1)(c1ccccc1)c1ccccc1 | -1 | -2 | 0 | 4.1* | 0 | 2
O=C(C1CCCN(S(=O)(=O)c2ccc(Br)s2)C1)N1CCN(Cc2ccccc2)CC1 (stereo not given) | -2 | -2 | -5 | -3 | -2 | nt
Cc1ccc(NC(=O)Cc2cccc(OC(F)(F)F)c2)c(S(=O)(=O)N2CCOCC2)c1 | -2 | 0 | -2 | 0 | 3 | nt
COC(=O)[C@]12C[C@H](CC(=O)NCc3cccc(C(F)(F)F)c3)C(=O)N(CCc3ccc(OC)c(OC)c3)C1=C[C@H](C(C)C)O[C@@H]2C1CC1 | -2 | -3 | -3 | -1 | 0 | nt
COC(=O)c1sccc1NC(=O)c1ccc(C)o1 | -1 | 0 | 2 | -1 | -1 | -1
O=C(OCC#CCSc1nnc(-c2cccc3ccccc23)o1)C1CCCC1 | -2 | -3 | nt | nt | 0 | nt
CCC(C)n1c(/C=C/c2ccccc2)nc2ccccc21 (stereo not given) | -1 | 2 | 3 | 0 | 3 | -1
CN1CCN(CCCNC(=O)c2ccc(CS(=O)(=O)c3ccc(Br)cc3)o2)CC1 | -1 | -3 | -1 | -1 | 1 | 4.3*
Cn1c(C2CC(=O)N(Cc3ccccc3)C2)nc2ccccc21 (stereo not given) | 1.1* | -2 | 6 | 0 | 1 | 2
